# In PubChem BioAssay (EPA / NIEHS):
# Where “and” joins values, the source holds several entries; their conditions need not be identical. Identical values can stand only once. Results filed as inconclusive are left out. More than one record can exist for a structure, and the calls need not agree. Calls of active or inactive are those of the source. The calls were made as follows, unless noted: active = hit-call score of the fitted dose curve at least 0.9, where 1 is the maximum; inconclusive = response in the unintended direction; inactive = score below 0.9.
# Legend:
# [1] = target: bovine Estrogen Receptor (ER), ESR1 (gene 407238) (UniProt P49884); assay: NVS_NR_bER: NovaScreen (NVS) Nuclear Receptor Binding Assay for bovine Estrogen Receptor (ER) (AID 2283345);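 also: actives lower the bound radioligand count which means they displace the ER ligand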
# Summary of the method: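 Scintillation counting of displaced radioligand gave the readout; bovine uterine membrane extract supplied the receptor. Measured 18 h post-dose, normalized to DMSO baseline. Single 25 uM duplicate screen preceded concentration-response follow-up.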
# [2] = target: mouse Estrogen Receptor alpha (Era), Esr1 (gene 13982) (UniProt P19785); assay: NVS_NR_mERa: NovaScreen (NVS) Nuclear Receptor Binding Assay for mouse Estrogen Receptor alpha (Era) (AID 2283378);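 also: hit means loss of bound radioligand signal relative to DMSO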
# Summary of the method: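 Extracted mouse Era incubated with tritiated or iodinated radioligand plus test chemical, 18 h. Bound fraction separated on filters, counted by scintillation. DMSO = negative control/baseline; duplicate single-point at 25 uM, then concentration-response follow-up.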
# [3] = TOX21_p53_BLA_p2_viability: Viability Assessment in the Tox21 HCT-116 p53 Agonism Beta-lactamase Assay, Phase 2 (AID 2283591);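 also: compound exposure lasted 16 h at 37 °C; actives lower the ATP signal meaning cytotoxicity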
# Summary of the method: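 HCT116 p53-bla cells, 4000/well, dosed after 5 h plating (217-fold dilution of DMSO stocks) and incubated 16 h at 37C. Viability taken as cellular ATP by CellTiter-Glo luminescence after 30 min RT; signal loss marks cytotoxicity.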
# [4] = target: Cellular tumor antigen p53 (Homo sapiens) (UniProt P04637); assay: TOX21_p53_BLA_p2_ratio: Tox21 HCT-116 p53 Agonism Beta-lactamase Assay, Ratio, Phase 2 (AID 2283592)
# Summary of the method: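 Plated HCT116 p53-bla cells (4000/well) received compound after 5 h, then 16 h at 37C/5% CO2. CCF4-AM added, 2 h RT. Ratio of 460 to 530 nm emission taken as the p53 reporter signal.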
# [5] = TOX21_p53_BLA_p3_viability: Viability Assessment in the Tox21 HCT-116 p53 Agonism Beta-lactamase Assay, Phase 3 (AID 2283593);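 also: cells exposed to compound for 16 h before reading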
# Summary of the method: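 HCT116 cells, 4000/well, dosed 5 h after plating by pin transfer (217-fold dilution from DMSO stock) and incubated 16 h at 37C, 5% CO2. Viability read as ATP luminescence with CellTiter-Glo after 30 min at room temperature.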
# [6] = target: Cellular tumor antigen p53 (Homo sapiens) (UniProt P04637); assay: TOX21_p53_BLA_p3_ratio: Tox21 HCT-116 p53 Agonism Beta-lactamase Assay, Ratio, Phase 3 (AID 2283596)
# Summary of the method: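 Cells were seeded at 4000/well, rested 5 h at 37C, then dosed with DMSO compound solutions (217-fold dilution) for 16 h. CCF4-AM substrate was loaded for 2 h at room temperature, and the 460/530 nm emission ratio was fitted for gain of signal versus DMSO.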
# [7] = TOX21_p53_BLA_p4_viability: Viability Assessment in the Tox21 HCT-116 p53 Agonism Beta-lactamase Assay, Phase 4 (AID 2283597);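 also: hits lower the luminescence signal meaning cytotoxicity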
# Summary of the method: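 Readout: ATP luminescence (CellTiter-Glo), measured 30 min after reagent addition at RT. The reagent followed a 2 h CCF4-AM incubation, and the cells had been exposed to compound for 16 h at 37C.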
# [8] = target: Cellular tumor antigen p53 (Homo sapiens) (UniProt P04637); assay: TOX21_p53_BLA_p5_ratio: Tox21 HCT-116 p53 Agonism Beta-lactamase Assay, Ratio, Phase 5 (AID 2283599)
# Summary of the method: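 HCT-116 p53-bla cells (4000/well) plated 5 h, dosed with compound (217-fold DMSO dilution) for 16 h at 37 C; CCF4-AM substrate 2 h at room temperature. Activity is the 460/530 nm emission ratio (405 nm excitation), fitted in gain-of-signal direction versus DMSO.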
# [9] = TOX21_p53_BLA_p5_viability: Viability Assessment in the Tox21 HCT-116 p53 Agonism Beta-lactamase Assay, Phase 5 (AID 2283600)
# Summary of the method: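 Workflow: seed 4000 cells per well, wait 5 h, add compounds (DMSO, 217-fold dilution), incubate 16 h, load CCF4-AM 2 h, add CellTiter-Glo, read luminescence after 30 min.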
# [10] = target: Cellular tumor antigen p53 (Homo sapiens) (UniProt P04637); assay: TOX21_p53_BLA_p4_ratio: Tox21 HCT-116 p53 Agonism Beta-lactamase Assay, Ratio, Phase 4 (AID 2283601)
# Summary of the method: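 HCT-116 p53 beta-lactamase reporter cells (4000/well) preincubated 5 h, then compound (217-fold dilution of DMSO stock) for 16 h at 37C. CCF4-AM substrate added 2 h at room temperature; 460/530 nm emission ratio fitted upward versus DMSO.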
# [11] = target: Estrogen receptor (Homo sapiens) (UniProt P03372); assay: NVS_NR_hER: NovaScreen (NVS) Nuclear Receptor Binding Assay for human Estrogen Receptor (ER) (AID 2283348)
# Summary of the method: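 MCF7-derived receptor extract, radiolabelled ligand, competitive displacement. Read: scintillation counts at 18 h. DMSO = negative control/baseline. Primary 25 uM duplicate; follow-up concentration–response.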
# [12] = CCTE_Harrill_HTTr_Viability_MCF7: CCTE's 6-hour Cell Viability Assessment for the High-Throughput Transcriptomics (HTTr) Platform, in MCF-7 cells cultured in DMEM + 10% fetal bovine serum, Harrill Lab (AID 2284010; active = hit-call score of the fitted dose curve at least 0.9, where 1 is the maximum; inactive = score below 0.9)
# Summary of the method: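 Eight-point concentration series, six-hour exposure. Propidium iodide exclusion imaged to assess membrane integrity as a cytotoxicity readout; bidirectional fitting was done with DMSO as negative control and activity baseline.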
# [13] = CCTE_Harrill_HTTr_Apoptosis_MCF7: CCTE's 6-hour Apoptosis Assessment for the High-Throughput Transcriptomics (HTTr) Platform, in MCF-7 cells cultured in DMEM + 10% fetal bovine serum, Harrill Lab (AID 2284011; active = hit-call score of the fitted dose curve at least 0.9, where 1 is the maximum; inactive = score below 0.9)
# Summary of the method: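 MCF-7 (DMEM + 10% FBS), 384-well; 8-pt dilution series, 6 h chemical exposure; caspase-3/7 activation via CellEvent Caspase 3/7 Green, HCI; bidirectional fit vs DMSO.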
# [14] = TOX21_PR_BLA_Followup_Agonist_viability: Viability Assessment in the Tox21 HEK293 Progesterone Receptor (PR) Agonism Beta-lactamase Follow-Up Assay (AID 2283935);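 also: signal loss means lower viability so actives are cytotoxic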
# Summary of the method: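 Viability is read as CellTiter-Glo luminescence, where loss of signal indicates cytotoxicity. The cells are PR-UAS-bla HEK293T given compounds for 16 hr at 37C and 5% CO2, in the same wells used for the bla readout.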
# [15] = TOX21_PR_BLA_Followup_Antagonist_viability: Viability Assessment in the Tox21 HEK293 Progesterone Receptor (PR) Antagonism Beta-lactamase Follow-Up Assay (AID 2283936);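 also: cells exposed to compound with R5020 agonist for 16 h; hits lower the luminescence signal meaning cytotoxicity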
# Summary of the method: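 PR-UAS-bla HEK293T cells in medium with 2% charcoal-stripped FBS were treated with compounds plus R5020 for 16 hr at 37C. After the beta-lactamase read, CellTiter-Glo was added to the same wells and luminescence read after 30 min at room temperature.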
# [16] = target: PGR (gene 5241) (UniProt P06401); assay: TOX21_PR_LUC_Followup_Antagonist: Tox21 HEK293 Progesterone Receptor (PR) Antagonism Luciferase Follow-Up Assay (AID 2283938);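 also: curve fitted upward as signal gain over DMSO baseline despite antagonist label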
# Summary of the method: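 Cells are grown 5 days in charcoal-stripped-FBS assay medium, plated, left 5 h, then dosed with compound and incubated 16 h. ONE-Glo reagent is added and luminescence read after 30 min.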
# [17] = TOX21_PR_LUC_Followup_Agonist_viability: Viability Assessment in the Tox21 HEK293 Progesterone Receptor (PR) Agonism Luciferase Follow-Up Assay (AID 2283941);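 also: loss of signal means cytotoxicity so actives lower viability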
# Summary of the method: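 Seeding: HEK293-PR-A-luc, 3,000 cells/well, 5 h at 37C. Treatment: compound in DMSO, 16 h, 37C. Read: CellTiter-Glo ATP luminescence, signal loss taken as lower viability.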
# Sequence of Cellular tumor antigen p53 (Homo sapiens) (P04637 whole entry, looked up): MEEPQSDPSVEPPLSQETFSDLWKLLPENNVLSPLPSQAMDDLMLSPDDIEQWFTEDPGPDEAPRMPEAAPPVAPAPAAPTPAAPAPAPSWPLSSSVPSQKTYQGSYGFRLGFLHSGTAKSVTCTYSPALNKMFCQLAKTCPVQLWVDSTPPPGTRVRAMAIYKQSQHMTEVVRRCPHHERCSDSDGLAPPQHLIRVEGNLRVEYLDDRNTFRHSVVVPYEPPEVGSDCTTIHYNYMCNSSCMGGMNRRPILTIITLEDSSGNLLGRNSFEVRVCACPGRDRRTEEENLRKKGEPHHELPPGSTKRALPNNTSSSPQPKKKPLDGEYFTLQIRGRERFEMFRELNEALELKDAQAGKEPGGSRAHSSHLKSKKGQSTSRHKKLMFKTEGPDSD
# Sequence of Estrogen receptor (Homo sapiens) (P03372 whole entry, looked up): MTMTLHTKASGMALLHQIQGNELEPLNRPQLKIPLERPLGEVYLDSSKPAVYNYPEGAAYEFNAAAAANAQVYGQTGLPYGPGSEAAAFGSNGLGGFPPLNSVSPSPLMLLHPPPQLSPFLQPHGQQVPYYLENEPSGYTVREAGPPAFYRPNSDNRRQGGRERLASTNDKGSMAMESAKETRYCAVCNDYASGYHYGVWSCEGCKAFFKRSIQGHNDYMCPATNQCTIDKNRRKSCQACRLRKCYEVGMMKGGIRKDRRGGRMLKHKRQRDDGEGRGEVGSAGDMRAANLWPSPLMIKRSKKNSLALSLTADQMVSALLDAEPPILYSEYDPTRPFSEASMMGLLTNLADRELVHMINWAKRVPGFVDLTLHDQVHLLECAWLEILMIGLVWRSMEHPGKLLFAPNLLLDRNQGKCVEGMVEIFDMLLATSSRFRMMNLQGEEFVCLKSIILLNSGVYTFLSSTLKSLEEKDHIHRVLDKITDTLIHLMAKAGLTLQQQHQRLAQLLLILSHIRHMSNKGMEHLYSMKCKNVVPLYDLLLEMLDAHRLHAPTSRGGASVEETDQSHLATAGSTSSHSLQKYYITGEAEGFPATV
# Sequence of bovine Estrogen Receptor (ER), ESR1 (gene 407238) (P49884 whole entry, looked up): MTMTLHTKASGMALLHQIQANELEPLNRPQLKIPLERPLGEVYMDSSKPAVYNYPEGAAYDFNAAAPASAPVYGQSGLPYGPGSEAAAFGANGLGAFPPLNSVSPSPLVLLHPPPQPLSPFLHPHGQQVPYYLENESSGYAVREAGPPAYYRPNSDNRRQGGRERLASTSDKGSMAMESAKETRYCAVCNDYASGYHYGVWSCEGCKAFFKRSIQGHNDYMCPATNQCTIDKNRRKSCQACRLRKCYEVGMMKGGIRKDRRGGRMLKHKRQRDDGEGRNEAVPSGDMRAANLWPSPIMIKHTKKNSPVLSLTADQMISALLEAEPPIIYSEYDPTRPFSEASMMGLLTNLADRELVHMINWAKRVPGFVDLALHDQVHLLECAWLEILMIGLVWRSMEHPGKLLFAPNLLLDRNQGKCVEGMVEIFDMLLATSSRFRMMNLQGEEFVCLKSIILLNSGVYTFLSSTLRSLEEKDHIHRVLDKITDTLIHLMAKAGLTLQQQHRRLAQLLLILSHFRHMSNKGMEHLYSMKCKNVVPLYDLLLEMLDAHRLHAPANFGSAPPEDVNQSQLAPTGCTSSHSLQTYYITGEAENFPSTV
# Sequence of mouse Estrogen Receptor alpha (Era), Esr1 (gene 13982) (P19785 whole entry, looked up): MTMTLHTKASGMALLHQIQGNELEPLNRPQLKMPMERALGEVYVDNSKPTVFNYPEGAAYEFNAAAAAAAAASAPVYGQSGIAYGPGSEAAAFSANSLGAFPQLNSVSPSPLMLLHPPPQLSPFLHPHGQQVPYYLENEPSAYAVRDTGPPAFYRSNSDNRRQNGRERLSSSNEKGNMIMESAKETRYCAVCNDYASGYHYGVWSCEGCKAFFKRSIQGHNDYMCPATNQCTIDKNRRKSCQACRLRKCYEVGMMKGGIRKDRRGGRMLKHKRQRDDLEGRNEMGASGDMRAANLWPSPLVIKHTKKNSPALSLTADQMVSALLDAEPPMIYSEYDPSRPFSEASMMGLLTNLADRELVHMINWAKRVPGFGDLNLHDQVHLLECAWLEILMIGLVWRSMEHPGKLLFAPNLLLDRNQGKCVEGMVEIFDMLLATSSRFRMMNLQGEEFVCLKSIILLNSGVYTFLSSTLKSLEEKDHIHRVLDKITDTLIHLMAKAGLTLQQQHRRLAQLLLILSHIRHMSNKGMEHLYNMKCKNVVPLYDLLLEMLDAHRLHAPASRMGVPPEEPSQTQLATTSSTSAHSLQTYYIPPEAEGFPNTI
# Sequence of PGR (gene 5241) (P06401 whole entry, looked up): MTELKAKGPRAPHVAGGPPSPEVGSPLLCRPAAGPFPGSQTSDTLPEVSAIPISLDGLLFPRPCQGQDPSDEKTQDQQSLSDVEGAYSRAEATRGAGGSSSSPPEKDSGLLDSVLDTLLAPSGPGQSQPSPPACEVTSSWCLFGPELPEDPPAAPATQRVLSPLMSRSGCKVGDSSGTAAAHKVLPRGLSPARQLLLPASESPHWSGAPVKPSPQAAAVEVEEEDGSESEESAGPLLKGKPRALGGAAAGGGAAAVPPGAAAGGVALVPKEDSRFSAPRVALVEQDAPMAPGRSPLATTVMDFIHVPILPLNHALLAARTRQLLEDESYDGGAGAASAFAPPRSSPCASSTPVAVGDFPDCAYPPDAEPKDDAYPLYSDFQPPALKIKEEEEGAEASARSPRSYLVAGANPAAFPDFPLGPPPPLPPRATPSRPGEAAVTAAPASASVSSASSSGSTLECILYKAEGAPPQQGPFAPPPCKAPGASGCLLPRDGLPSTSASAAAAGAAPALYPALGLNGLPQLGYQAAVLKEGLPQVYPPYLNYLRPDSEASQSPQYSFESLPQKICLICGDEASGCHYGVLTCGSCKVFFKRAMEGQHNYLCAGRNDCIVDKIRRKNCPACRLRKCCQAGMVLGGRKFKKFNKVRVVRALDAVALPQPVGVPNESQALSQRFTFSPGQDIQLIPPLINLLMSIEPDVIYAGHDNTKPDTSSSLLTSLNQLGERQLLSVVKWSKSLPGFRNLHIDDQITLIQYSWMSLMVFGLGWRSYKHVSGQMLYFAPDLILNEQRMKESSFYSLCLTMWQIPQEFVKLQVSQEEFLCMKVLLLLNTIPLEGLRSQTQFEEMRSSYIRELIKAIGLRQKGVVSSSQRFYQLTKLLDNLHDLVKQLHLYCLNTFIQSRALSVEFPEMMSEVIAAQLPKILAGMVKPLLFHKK
smiles,measurement,setting,value
CNC(=O)Nc1ccc(Cl)c(Cl)c1,outcome,[1],inactive
same,outcome,[2],inactive
same,outcome,[3],inactive
same,outcome,[4],inactive
same,outcome,[5],inactive
same,outcome,[6],inactive
same,outcome,[7],inactive
same,outcome,[8],inactive
same,outcome,[9],inactive
same,outcome,[10],inactive
CCN(CC)CCOC(=O)C(c1ccccc1)c1ccccc1,outcome,[3],inactive
CC(C)(C)c1ccc(C(O)CCCN2CCC(C(O)(c3ccccc3)c3ccccc3)CC2)cc1 (configuration not stated),AC50,[3],34.4 µM (active)
same,outcome,[3],inactive
same,AC50,[4],42.7 µM (active)
same,AC50,[5],37.9 µM (active) and 31.8 µM (active)
same,AC50,[7],32.4 µM (active)
same,outcome,[7],inactive
same,outcome,[8],inactive
same,outcome,[9],inactive
same,AC50,[10],42.2 µM (active)
same,outcome,[10],inactive
CCCCCCCCOCCCN,outcome,[11],inactive
same,outcome,[2],inactive
same,outcome,[3],inactive
same,outcome,[4],inactive
same,outcome,[6],inactive
same,outcome,[7],inactive
same,outcome,[8],inactive
same,outcome,[9],inactive
same,outcome,[10],inactive
CCCCCCC/C=C/C=O,outcome,[1],inactive
same,outcome,[3],inactive
same,outcome,[4],inactive
same,outcome,[5],inactive
same,outcome,[6],inactive
same,outcome,[7],inactive
same,outcome,[8],inactive
same,outcome,[9],inactive
same,outcome,[10],inactive
C[C@@H]1[C@H](O)[C@@H](C)/C=C/C=C/C=C/C=C/C=C/C=C/C=C/[C@H](O[C@@H]2O[C@H](C)[C@@H](O)[C@H](N)[C@@H]2O)C[C@@H]2O[C@](O)(C[C@@H](O)C[C@@H](O)[C@H](O)CC[C@@H](O)C[C@@H](O)CC(=O)O[C@H]1C)C[C@H](O)[C@H]2C(=O)O,AC50,[3],72.4 µM (active)
same,outcome,[3],inactive
same,outcome,[4],inactive
same,outcome,[5],inactive
same,outcome,[6],inactive
same,outcome,[7],inactive
same,outcome,[8],inactive
same,outcome,[9],inactive
same,outcome,[10],inactive
same,outcome,[12],inactive
same,outcome,[13],inactive
Cc1cccc(NC(=S)N(C)C)c1,outcome,[1],inactive
same,outcome,[2],inactive
CCN(CC)c1ccc(N=Nc2ccc(S(=O)(=O)N(C)C)cc2)c(S(=O)(=O)NCC[n+]2ccccc2)c1,outcome,[3],inactive
CC(=O)CCc1ccc(OC(C)=O)cc1,outcome,[11],inactive
same,outcome,[3],inactive
same,outcome,[4],inactive
same,outcome,[5],inactive
same,outcome,[7],inactive
same,outcome,[8],inactive
same,outcome,[10],inactive
COC(=O)CCCC(=O)O,outcome,[11],inactive
same,outcome,[2],inactive
same,outcome,[3],inactive
same,outcome,[4],inactive
same,outcome,[5],inactive
same,outcome,[6],inactive
same,outcome,[9],inactive
same,outcome,[10],inactive
CC(C)CC(=O)C1C(=O)c2ccccc2C1=O,outcome,[11],inactive
same,outcome,[2],inactive
same,outcome,[3],inactive
same,outcome,[6],inactive
same,outcome,[8],inactive
same,outcome,[9],inactive
same,outcome,[10],inactive
Cc1cc(Br)ccc1NC(=O)CCl,outcome,[11],inactive
same,AC50,[3],69.3 µM (active)
same,AC50,[4],23.2 µM (active)
same,AC50,[5],46.1 µM (active)
same,AC50,[6],13.3 µM (active)
same,AC50,[7],58.3 µM (active)
same,AC50,[8],13.3 µM (active)
same,AC50,[9],46.1 µM (active)
same,AC50,[10],25.3 µM (active)
CCC(=O)C(=O)CC,outcome,[1],inactive
same,outcome,[3],inactive
same,outcome,[4],inactive
same,outcome,[5],inactive
same,outcome,[6],inactive
same,outcome,[7],inactive
same,outcome,[8],inactive
same,outcome,[9],inactive
same,outcome,[10],inactive
CC1=C(/C=C/C(C)=C/C=C/C(C)=C/C(=O)Nc2ccc(O)cc2)C(C)(C)CCC1,AC50,[3],44.5 µM (active)
same,outcome,[3],inactive
same,AC50,[4],62.4 µM (active)
same,outcome,[4],inactive
same,AC50,[5],62.5 µM (active)
same,outcome,[5],inactive
same,AC50,[6],74.6 µM (active)
same,outcome,[6],inactive
same,AC50,[7],53.7 µM (active) and 35 µM (active)
same,AC50,[8],73.6 µM (active) and 37.7 µM (active)
same,AC50,[9],43.7 µM (active) and 37.9 µM (active)
same,AC50,[10],72.5 µM (active) and 36.6 µM (active)
O=c1[nH]c(=O)c2ccccc2o1,outcome,[3],inactive
same,outcome,[4],inactive
CC(O)(c1ccc(Cl)cc1)c1ccc(Cl)cc1,outcome,[1],inactive
same,outcome,[11],inactive
same,outcome,[3],inactive
same,outcome,[5],inactive
same,outcome,[6],inactive
same,outcome,[7],inactive
same,outcome,[8],inactive
same,outcome,[10],inactive
same,outcome,[14],inactive
same,outcome,[15],inactive
same,AC50,[16],61.6 µM (active)
same,outcome,[17],inactive
CC(C)(C)CC(C)(C)c1ccc(OCCO)cc1,outcome,[3],inactive
same,AC50,[4],5.43 µM (active)
same,outcome,[4],inactive
same,outcome,[5],inactive
same,outcome,[6],inactive
same,AC50,[7],35.6 µM (active)
same,outcome,[7],inactive
same,outcome,[8],inactive
same,outcome,[9],inactive
CC(=O)O[C@]1(C(C)=O)CC[C@H]2[C@@H]3C=C(Cl)C4=CC(=O)CC[C@]4(C)[C@H]3CC[C@@]21C,outcome,[3],inactive
same,AC50,[4],43.1 µM (active)
same,outcome,[4],inactive
same,outcome,[5],inactive
same,AC50,[6],72.5 µM (active)
same,outcome,[6],inactive
same,AC50,[7],21.8 µM (active)
same,outcome,[7],inactive
same,outcome,[8],inactive
same,outcome,[9],inactive
same,AC50,[10],38 µM (active)
same,outcome,[10],inactive
COc1cc(C(=S)N2CCOCC2)cc(OC)c1OC,outcome,[3],inactive
same,outcome,[4],inactive
S=c1nc[nH]c2nc[nH]c12,AC50,[3],1.56 µM (active)
same,outcome,[3],inactive
same,AC50,[4],7.89 µM (active) and 10.1 µM (active)
same,AC50,[5],674 nM (active) and 2.62 µM (active)
same,AC50,[6],9.95 µM (active) and 8 µM (active)
same,AC50,[7],1.65 µM (active) and 3 µM (active)
same,AC50,[8],11.1 µM (active) and 8.01 µM (active)
same,outcome,[9],inactive
same,AC50,[10],6.3 µM (active) and 6.4 µM (active)
COC(=O)CCC(=O)O,outcome,[3],inactive
